{"source": "PubChem BioAssay AID743060", "about": "(The Scripps Research Institute Molecular Screening Center, 2013)"}
{"experiment": "inhibitors of T. brucei MetRS aminoacylation, late-stage follow-up, biochemical, radioactivity, round 1 (AID 743060)", "conditions": "purified enzyme, radiolabel aminoacylation, scintillation, 2 h; at 10 µM; stronger effect = higher value", "units": {"inhibition": "%"}}
{"smiles": "Cc1ccc(NC(=O)CN(C)C(=O)CCSc2ccc(F)cc2)cc1", "inhibition": 67.3}
{"smiles": "CN1CC(=O)N2C(c3cccc([N+](=O)[O-])c3)c3[nH]c4ccccc4c3C[C@H]2C1=O", "note": "(some centres undefined)", "inhibition": 96.7}
{"smiles": "O=C(NNC(=O)c1cc(-c2ccc(Cl)c(Cl)c2)nc2ccccc12)Nc1ccccc1", "inhibition": 85.5}
{"smiles": "O=C(NCc1nc2ccccc2[nH]1)C1=C[C@H](c2ccccc2)C[C@H](OCc2ccc(CO)cc2)O1", "inhibition": 61.8}
{"smiles": "O=C(Cn1cc(C(=O)c2ccco2)c2ccccc21)Nc1cccc(C(F)(F)F)c1", "inhibition": 89}
{"smiles": "COCCc1nc2ccc(C(=O)NCCc3nc4ccc(OC)cc4[nH]3)cc2o1", "inhibition": -2.59}
{"smiles": "O=C(NCc1nc2ccccc2[nH]1)C1=C[C@@H](c2ccc(Br)cc2)C[C@@H](OCCCCO)O1", "inhibition": 99.9}
{"smiles": "O=C(NCc1nc2ccccc2[nH]1)C1=C[C@H](C2CC2)C[C@H](OCc2ccc(CO)cc2)O1", "inhibition": 56.9}
{"smiles": "O=C(NCCc1nc2ccccc2[nH]1)c1ccc(Cl)c(Cl)c1", "inhibition": 97.5}
{"smiles": "CC(=O)N(CCc1ccccc1)C1CC(=O)N(c2ccc(Br)cc2)C1=O", "note": "(centres undefined)", "inhibition": -21.2}
{"smiles": "O=C(Cn1cc(C(=O)C(=O)N2CCOCC2)c2ccccc21)NCC1CCCO1", "note": "(centres undefined)", "inhibition": 1.28}
{"smiles": "O=C(Cn1cc(C(=O)c2ccccc2)c2ccccc21)Nc1cccc(C(F)(F)F)c1", "inhibition": 65.9}
{"smiles": "Brc1cnc2nc(SCc3nc4ccccc4[nH]3)[nH]c2c1", "inhibition": 84.9}
{"smiles": "O=C(NCCc1nc2ccccc2[nH]1)c1ccc(Cl)cc1Cl", "inhibition": 94.9}
{"smiles": "CC(=O)N(CCc1ccccc1)C1CC(=O)N(c2ccc(Cl)cc2)C1=O", "note": "(centres undefined)", "inhibition": -17.1}
{"smiles": "O=C(C(=O)N1CCOCC1)c1cn(CC(=O)N2CCCc3ccccc32)c2ccccc12", "inhibition": -4.11}
{"smiles": "O=C(NCc1nc2ccccc2[nH]1)C1=C[C@H](c2csc3ccccc23)C[C@H](OCCCCO)O1", "inhibition": 97.8}
{"smiles": "O=C(Cn1cnc2ccccc21)Nc1cccc([N+](=O)[O-])c1", "inhibition": 91.9}
{"smiles": "O=C(CCC(=O)Nc1cccc([N+](=O)[O-])c1)NN=Cc1cccs1", "inhibition": 74.3}
{"smiles": "Cc1ccc(C(=O)NCCc2nc3ccccc3[nH]2)cc1C", "inhibition": -3.55}
{"smiles": "O=C1[C@@H]2Cc3c([nH]c4ccccc34)C(c3cccc([N+](=O)[O-])c3)N2C(=O)CN1CCCO", "note": "(some centres undefined)", "inhibition": 97.5}
{"smiles": "Cc1ccc(C(=O)NCCc2nc3ccccc3[nH]2)cc1[N+](=O)[O-]", "inhibition": 86.4}
{"smiles": "Cc1cccc2[nH]c(CCN(C)C(=O)c3cccc(C4CCNC4)c3)nc12", "note": "(centres undefined)", "inhibition": -14.3}
{"smiles": "Cc1ccc2[nH]c3nc(SCC(=O)Nc4ccc(C(F)(F)F)cc4)nnc3c2c1", "inhibition": 15.1}
{"smiles": "CCN(CCc1nc2ccc(C)cc2[nH]1)C(=O)c1ccc2ncccc2c1", "inhibition": -5.17}
{"smiles": "CNC(=S)N(CCc1ccccc1)C1CC(=O)N(c2ccc(Br)cc2)C1=O", "note": "(centres undefined)", "inhibition": 99.7}
{"smiles": "CCN(CC)C(=O)C(=O)c1cn(CC(=O)Nc2cccc(C(F)(F)F)c2)c2ccccc12", "inhibition": 99.5}
{"smiles": "O=C(NCCc1nc2ccccc2[nH]1)c1c(F)cccc1F", "inhibition": 1.38}
{"smiles": "CC(=O)c1cn(CC(=O)Nc2cccc(C(F)(F)F)c2)c2ccccc12", "inhibition": 39.3}
{"smiles": "Cc1ccc(CNC(=O)CSc2nnc3c(n2)[nH]c2ccc(C)cc23)cc1", "inhibition": 71.3}
{"smiles": "CC(C)(C)[C@H]1C=C(C(=O)NCc2nc3ccccc3[nH]2)O[C@@H](OCc2ccc(CO)cc2)C1", "inhibition": 83.8}
{"smiles": "O=C(NCCc1nc2ccccc2[nH]1)c1ccc(Cl)cc1", "inhibition": 74.2}
{"smiles": "CCN(CC)C(=O)C(=O)c1cn(CC(=O)N(CC)c2ccccc2)c2ccccc12", "inhibition": -7.96}
{"smiles": "CCOC(=O)N1CCC(Nc2c(Nc3ccc(F)cc3)c(=O)c2=O)CC1", "inhibition": 72.7}
